# ATXN2 expr inh = reduces ATXN2 reporter expression in HEK-293 cells. HEK-293 ATXN2-luciferase reporter, luminescence, 24 h. Potency, µM (doses to about 57 µM), most hits filed as inhibitors. actives 0.72% (n = 360,000). AID 1745845; further: nearly all actives have a fitted effect of over 55% in size
#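 ATXN2-luciferase reporter cells (luciferase flanked by upstream and downstream ATXN2 gene portions) were treated 24 h at 37 °C with compounds at up to 57 uM. SteadyGlo luminescence gave expression; GF-AFC fluorescence gave viability.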
# KB-V1 cytotox = kills drug-selected multidrug resistant KB-V1 cells | KB-V1 MDR cells viability, CellTiter-Glo, 72 h | Potency, µM (top dose mostly 46.1 µM), actives largely listed as cytotoxic | actives 3.4% (n = 400,000); further: nearly all actives have a fitted effect of over 60% in size
#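 Cytotoxicity toward P-gp-expressing KB-V1 cells was determined as loss of CellTiter-Glo luminescence after 72 h at 37 degrees C. Compounds were tested in quantitative HTS format across a concentration range, with curves fitted to normalized data.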
# S2 tox = reduces viability in counter-screen for ATXN expression inhibitors; S2 cells (HEK-293 line with an ATXN2-luciferase reporter) viability, CellTiter-Fluor protease fluorescence, 24 h; Potency, µM (doses to about 56.7 µM), hits mostly cytotoxic; actives 0.49% (n = 400,000); AID 651635; further: nearly all actives have a fitted effect of over 40% in size
# HT1080NT lethal = kills 2HG-producing HT-1080-NT fibrosarcoma cells | HT-1080-NT fibrosarcoma viability, CellTiter-Glo ATP luminescence, 48 h | Potency, µM (doses to about 46.1 µM), hits mostly cytotoxic | actives 1.6% (n = 360,000) | AID 686970;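 further: NT is the 2HG producing partner of a matched IDH1 knockdown line; nearly all actives have a fitted effect of over 55% in size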
#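 Fibrosarcoma NT cells, 750 per well in 5% FBS RPMI, were exposed to compound for 48 hours. Viability: CellTiter-Glo luminescence.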
# KB-3-1 cytotox = kills parental KB-3-1 adenocarcinoma cells; Potency, µM (highest dose often 46.1 µM), most hits filed as cytotoxic; actives 1.4% (n = 400,000); AID 1347075; KB-3-1 viability, CellTiter-Glo ATP luminescence, 72 h; further: nearly all actives have a fitted effect of over 60% in size
#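 Cytotoxicity in the drug-sensitive parental line KB-3-1 was scored as loss of CellTiter-Glo luminescence following 72 h incubation with compound. Values come from curve fitting of normalized concentration-response data.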
# HT1080 IDH1KD tx = kills HT-1080 cells with IDH1 knockdown; HT-1080 IDH1 knockdown viability, ATP luminescence, 48 h; Potency, µM (titrated, usually from 46.1 µM), most hits filed as cytotoxic; actives 2% (n = 360,000); AID 686971
#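 Assay cells: HT-1080 with IDH1 knockdown, 750 per well, RPMI/5% FBS. Exposure: 48 h at 37 °C following 2 h pre-incubation. Read: CellTiter-Glo luminescence; fitted concentration-response, curve class assigned.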
# Numbers stand for hits; . = inactive; ? = inconclusive; / = no result shown; ! = not confirmed by another sample; [ ] = another dose, or the depositor's remark. Rows were chosen to be rich in hits. Some 6.2% of all compounds tested hit in one or more screens of this group. The call rests on the fitted dose curve; in most records, active means well fitted curve in the direction sought with a large enough effect; inconclusive means small, poorly fitted or top-dose-only effect, or another doubt; inactive means no such curve, though single readings can be large; an effect the other way counts as inactive or inconclusive.
SMILES,ATXN2 expr inh,KB-V1 cytotox,S2 tox,HT1080NT lethal,KB-3-1 cytotox,HT1080 IDH1KD tx
OCCN1CCN(Cc2ccc3c(c2)CN(Cc2cccn2-c2ccccn2)CCO3)CC1,/,/,.,/,/,/
COc1ccc(OCCn2cc(C=O)c3ccccc32)cc1,.,.,.,.,.,.
CCOC(=O)C1=C(N)Oc2ccc3ccccc3c2C1c1ccc(O)c(OC)c1 (centres undefined),.,.,.,21µM,.,?
COc1cc(=O)n2c(c1C(=O)N(C)Cc1nccs1)CCN(Cc1c(F)ccc(F)c1F)CC2,/,/,.,/,/,/
COc1ccccc1/C=C/c1nc2ccccc2[nH]1,/,.,/,/,.,/
Cn1c(=O)c2c(SCC(=O)N3CCc4ccccc43)nc(-c3cccc(F)c3)nc2n(C)c1=O,.,.,.,/,.,/
COc1ccccc1-c1noc(-c2ccccc2C(=O)Nc2cccnc2)n1,.,10µM,.,.,.,.
CCCCCc1ccc(-c2cn(Cc3ccc(C(=O)c4ccccc4)cc3)nn2)cc1,.,7.3µM!,.,.,7.3µM!,.
Cc1nc(-c2ccccn2)sc1C(=O)Nc1ccc(Cl)c(Cl)c1,.,18µM,.,.,.,.
O=C(Nc1ccc2nc(-c3ccc(Br)o3)[nH]c2c1)c1cccs1,.,8.2µM,?,.,?,?
O=C(N/N=C/C(Br)=C\c1ccccc1)c1cccs1,.,.,.,?,.,21µM
CC(C)Cn1c(SCC(=O)N2CC(=O)Nc3ccccc32)nc2ccccc21,.,10.3µM,.,.,.,.
COc1ccc(NC(=O)C#Cc2ccccc2)cc1OC,.,?,.,?,18µM,18µM
Cc1nc(C)c(-c2csc(Nc3cccc(O)c3)n2)s1,.,?,?,?,.,?
Cc1ccc(C(=O)CSc2nnc3c4ccccc4nc(C(C)(C)C)n23)cc1,.,?,.,.,23µM,.
COc1ccc(OC)c(CNC(=O)c2cc3c(=O)oc4ccc(C)cc4c3s2)c1,.,?,.,/,.,/
C/C=C/c1ccc(OCCOc2cc(C=O)ccc2OC)c(OC)c1,.,15µM,.,.,.,.
Cc1cccc(NC(=O)c2ccc(Cn3cc(C(F)(F)F)ccc3=O)cc2)c1,.,16µM,.,.,.,.
Cc1ccc(NS(=O)(=O)c2cc(C(=O)N3CCc4ccccc4C3)ccc2Cl)cc1,.,16.4µM,.,?,.,.
CCOC(=O)c1ccc(NC(=O)CCC(=O)N2Cc3ccccc3Oc3ncccc32)cc1,.,.,?,/,.,/
Cc1ccc(-c2nc3ncccc3o2)cc1NC(=O)c1ccc([N+](=O)[O-])o1,.,18µM,?,?,?,?
Cc1nn(-c2ccccc2)c2c1C(=O)N(c1ccccc1)C(=O)C(C)(C)C2,.,.,.,.,.,.
CC(C)C[C@H]1CNC(=S)N1CC1CCCN1C[C@H](Cc1ccccc1)N1C[C@H](Cc2ccc(O)cc2)N(CC2CCCCCC2)C1=S (some centres undefined),.,?,.,.,?,?
O=C(c1cc(-c2ccc(Cl)c(Cl)c2)on1)N1CCCCC1,.,14.6µM,.,.,.,.
CCS(=O)(=O)c1ncc(Cl)c(C(=O)Nc2ccccc2)n1,11.2µM,.,14.1µM,/,?,/
SMILES,ATXN2 expr inh,KB-V1 cytotox,S2 tox,HT1080NT lethal,KB-3-1 cytotox,HT1080 IDH1KD tx
N#CC(=C(N)Sc1ccc(N)cc1)c1ccccc1C(F)(F)F,.,/,/,/,/,/
C=CCCc1ccc(C#N)c(SCc2c(C(=O)OCC)c3cc(OC(C)=O)c(Br)cc3n2C)n1,.,2.59µM,?,?,?,.
COC(=O)CCC(NC(=O)OCc1ccccc1)C(=O)NC(CC(C)C)C(=O)OC (centres undefined),.,.,.,.,.,.
O=C(Nc1ccccc1)c1ccccc1Oc1ccc(C(F)(F)F)cc1[N+](=O)[O-],.,?,.,.,?,.
C=CCn1c(SCC(=O)Nc2nccs2)nnc1-c1cc2cccc(OC)c2o1,?,2.1µM,?,?,.,?
NC1=NC(=Nc2ccc(Br)cc2)c2ccccc21,.[11.3 µM],.,.,23.1µM,?,13µM
O=S(=O)(c1ccccc1)N(Cc1ccccc1)c1ccccn1,.,8.2µM,.,.,?,.
Cc1ccc(-c2csc3nc(SCC(N)=O)n(Cc4ccccc4)c(=O)c23)cc1,.,20.6µM,.,?,.,?
CC(C)Oc1ccc(CNC(=O)c2ccccc2NC(=O)c2nsc3ccccc23)cc1,/,.,/,/,.,/
O=C(Nc1ccccc1-c1nnc(SCc2ccc(Cl)cc2)o1)c1ccccc1,.,?,.,.,.,.
Cc1cccc(C(=O)N2CCc3cc(CNC(=O)COc4ccc(Cl)cc4)ccc32)c1,/,.,/,/,.,/
CCCCCCCCN1C(=O)[C@H](CC(=O)NCCc2ccccc2OC)C[C@@]2(C(=O)OCC)CCCC=C12,?,21µM,22µM,?,.,?
COc1ccc(CNC(=O)C2CCCN2c2nc(C)c3ccccc3n2)cc1 (centres undefined),/,/,.,/,/,/
COc1ccc(-c2ccc(CCC(=O)O)n2-c2ccccc2C(F)(F)F)cc1,.,.,.,/,18µM,/
CC(C)(C)OC(=O)C(Cl)(C(=O)OC(C)(C)C)c1ccc2nnnn2n1,.,.,.,?,.,18µM
CC1(C)Cc2c(sc(NC(=O)c3ccc4ncsc4c3)c2C(N)=O)C(C)(C)N1,/,?,.,23µM,?,23µM
Cc1ccc(CN2[C@H](C)[C@H](c3ccccc3)OCCS2(=O)=O)cc1,/,16.4µM,/,/,23.1µM,/
CCCCN(C)CCCNC(=O)C1CCN(c2nc3ccc(CC)cc3s2)CC1,?,.,/,/,.,/
CSc1ccccc1C(=O)N1CCN(c2cccc(Cl)c2)CC1,.,16µM,.,?,.,23µM
COc1cccc(-n2nnc3c(=O)n(CC(=O)N4CCC(C)CC4)cnc32)c1,.,.,.,.,.,.[9.24 µM]
CCOc1ccccc1NC(=O)c1ccccc1-c1ccccc1,.,.,.,.,.,.
Cc1nc(NCC2CCCO2)nc2c1C(=O)CC(C)C2 (centres undefined),.,.,.,.,.,.
Cc1ccc(C2NC(=O)c3ccccc3N2)c(C)c1 (centres undefined),.,5.8µM,?,7.3µM,3.7µM,18µM

# From PubChem
